Drawing on PMC5700166, this text covers binding signal for 12 sequences.

Numbering of substitutions follows the chain as printed.

Holding throughout (assay): protein-binding microarray (PBM); PBM: ~300 nM protein, 6 mM HEPES pH 7.8, 80 mM KCl, 0.5 mM EDTA, 0.5 mM EGTA, 6% glycerol, 35 ng/ul poly-dIdC, 1% milk, 1 h, room temperature; Ap Aiptasia and Nv Nematostella (sea anemones) / Co Capsaspora / Aq Amphimedon (sponge) / Dm Drosophila / Hu human; RHD is the Rel homology domain; high values mean tight binding
Common to all, as to conditions: dsDNA, one strand shown

One test has as its target T1, GST-Ap-NF-kB RHD (Exaiptasia pallida (Aiptasia), UniProt A0A913YAJ5 2-422).
T1 sequence: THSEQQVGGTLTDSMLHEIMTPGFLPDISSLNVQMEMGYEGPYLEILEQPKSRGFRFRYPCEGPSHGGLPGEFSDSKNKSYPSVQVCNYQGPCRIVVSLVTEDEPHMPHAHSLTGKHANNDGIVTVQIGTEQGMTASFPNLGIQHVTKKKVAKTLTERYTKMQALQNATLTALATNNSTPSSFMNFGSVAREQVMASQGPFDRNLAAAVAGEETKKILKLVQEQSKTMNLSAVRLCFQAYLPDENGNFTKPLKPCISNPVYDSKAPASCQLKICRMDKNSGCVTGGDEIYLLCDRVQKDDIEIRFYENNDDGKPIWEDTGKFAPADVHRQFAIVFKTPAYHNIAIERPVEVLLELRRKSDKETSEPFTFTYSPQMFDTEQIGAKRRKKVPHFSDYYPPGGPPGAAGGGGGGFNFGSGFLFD

Test [1] deals with T2, GST-Nv-NF-kB (Cys allele) (Nematostella vectensis, UniProt E5G601 2-411).
T2 sequence: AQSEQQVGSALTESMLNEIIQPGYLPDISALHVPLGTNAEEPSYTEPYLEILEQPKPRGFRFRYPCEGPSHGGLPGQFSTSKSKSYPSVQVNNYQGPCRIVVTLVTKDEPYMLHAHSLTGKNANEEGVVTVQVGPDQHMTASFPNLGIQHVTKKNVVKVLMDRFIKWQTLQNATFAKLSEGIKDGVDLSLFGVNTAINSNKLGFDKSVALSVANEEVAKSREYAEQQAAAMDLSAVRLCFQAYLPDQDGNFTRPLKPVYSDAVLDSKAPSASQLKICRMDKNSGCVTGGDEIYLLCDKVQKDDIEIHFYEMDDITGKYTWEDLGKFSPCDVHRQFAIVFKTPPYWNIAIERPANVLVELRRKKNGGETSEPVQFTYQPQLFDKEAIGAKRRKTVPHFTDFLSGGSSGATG

Test [2] has as its target T3, GST-Nv-NF-kB (Ser allele) (Nematostella vectensis, UniProt A7UNT2 2-411).
T3 sequence: T2 sequence with Q21R, C66S, S207N, E215Q, V217A, E225K, A268E, D399E

The next test deals with T4, GST-Co-NF-kB (Capsaspora owczarzaki, UniProt F1ARL5 200-546).
T4 sequence: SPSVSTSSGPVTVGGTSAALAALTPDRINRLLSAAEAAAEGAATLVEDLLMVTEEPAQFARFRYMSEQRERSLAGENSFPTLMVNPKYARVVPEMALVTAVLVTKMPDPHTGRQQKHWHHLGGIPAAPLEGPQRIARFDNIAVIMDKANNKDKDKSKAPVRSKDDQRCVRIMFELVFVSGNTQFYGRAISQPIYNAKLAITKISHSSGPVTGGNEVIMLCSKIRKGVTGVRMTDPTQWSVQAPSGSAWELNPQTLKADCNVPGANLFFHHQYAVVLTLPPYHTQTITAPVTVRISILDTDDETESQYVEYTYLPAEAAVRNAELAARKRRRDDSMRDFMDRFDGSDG

In the next test the target is T5, GST-Dm-Relish (Drosophila melanogaster, UniProt Q94527 99-473).
T5 sequence: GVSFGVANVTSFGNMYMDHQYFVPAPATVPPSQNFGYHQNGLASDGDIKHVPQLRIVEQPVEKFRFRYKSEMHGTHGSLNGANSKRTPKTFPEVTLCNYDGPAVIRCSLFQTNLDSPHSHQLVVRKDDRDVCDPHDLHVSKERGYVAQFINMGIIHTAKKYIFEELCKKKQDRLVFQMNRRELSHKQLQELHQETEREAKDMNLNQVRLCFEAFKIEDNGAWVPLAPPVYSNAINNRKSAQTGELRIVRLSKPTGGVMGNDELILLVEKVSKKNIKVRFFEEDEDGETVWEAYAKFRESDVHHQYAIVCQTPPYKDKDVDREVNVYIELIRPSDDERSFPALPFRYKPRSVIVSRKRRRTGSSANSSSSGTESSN

The target of a further test is T6, GST-Aq-NF-kB (Amphimedon queenslandica, UniProt A9Y5G7 2-389).
T6 sequence: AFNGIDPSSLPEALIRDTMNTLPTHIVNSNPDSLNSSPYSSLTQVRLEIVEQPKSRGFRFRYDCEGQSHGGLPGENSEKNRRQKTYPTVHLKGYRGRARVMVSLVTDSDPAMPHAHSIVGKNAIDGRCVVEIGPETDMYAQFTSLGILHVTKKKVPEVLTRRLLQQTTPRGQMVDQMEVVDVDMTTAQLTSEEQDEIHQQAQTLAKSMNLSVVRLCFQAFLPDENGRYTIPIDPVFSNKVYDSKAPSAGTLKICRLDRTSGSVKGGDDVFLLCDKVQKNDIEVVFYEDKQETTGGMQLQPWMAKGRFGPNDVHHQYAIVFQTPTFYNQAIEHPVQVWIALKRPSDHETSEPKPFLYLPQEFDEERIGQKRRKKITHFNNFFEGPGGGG

With “CCGATTAACATCAAAAATTCCCATGATGTTAATCGGGTCTTGATTCGCTTGACGCTGCTG”, the binding signal with GST-Ap-NF-kB RHD came to 5.04 z-score; in test [1], 7.75 z-score; in test [2] it was 6.99 z-score; with GST-Co-NF-kB, 5.2 z-score; in the test with GST-Dm-Relish it was 7.58 z-score; with GST-Aq-NF-kB it was 6.55 z-score.
“CCGATTAACATCAGGGGAACATATGATGTTAATCGGGTCTTGATTCGCTTGACGCTGCTG”: the binding signal turned out to be 5.1 z-score with GST-Ap-NF-kB RHD; 5.89 z-score in test [1]; 6.74 z-score in test [2]; 7.58 z-score with GST-Co-NF-kB; 4.08 z-score with GST-Dm-Relish; 5.59 z-score with GST-Aq-NF-kB.
As to “CCGATTAACATCACCTATTCCCCTGATGTTAATCGGGTCTTGATTCGCTTGACGCTGCTG”, the binding signal in the test with GST-Ap-NF-kB RHD is 5.73 z-score; in test [1], 5.93 z-score; in test [2] it was 7.28 z-score; with GST-Co-NF-kB it was 5.72 z-score; in the test with GST-Dm-Relish, 2.23 z-score; with GST-Aq-NF-kB, 4.27 z-score.
With “CCGATTAACATCACTCTTTCCCCTGATGTTAATCGGGTCTTGATTCGCTTGACGCTGCTG”, the binding signal with GST-Ap-NF-kB RHD stood at 4.86 z-score; in test [1], 5.44 z-score; in test [2], 7.19 z-score; with GST-Co-NF-kB, 6.1 z-score; with GST-Dm-Relish it was 1.95 z-score; in the test with GST-Aq-NF-kB, 4.18 z-score.
As to “CCGATTAACATCAGCATGGGAAATGATGTTAATCGGGTCTTGATTCGCTTGACGCTGCTG”, the binding signal in the test with GST-Ap-NF-kB RHD worked out at 1.97 z-score; in test [1] it was 2.72 z-score; in test [2] it was 2.33 z-score; with GST-Co-NF-kB, 1.93 z-score; with GST-Aq-NF-kB it was 1.67 z-score.
For the sequence “CCGATTAACATCACTATTTTCCCTGATGTTAATCGGGTCTTGATTCGCTTGACGCTGCTG”, the binding signal in the test with GST-Ap-NF-kB RHD was found to be 3.72 z-score; in test [1], 4.96 z-score; in test [2] it was 6.91 z-score; with GST-Co-NF-kB, 5.27 z-score; in the test with GST-Dm-Relish, 1.52 z-score; in the test with GST-Aq-NF-kB it was 3.51 z-score.
For “CCGATTAACATCAGGGGGGGGTATGATGTTAATCGGGTCTTGATTCGCTTGACGCTGCTG”, the binding signal with GST-Ap-NF-kB RHD is 5.02 z-score; in test [1] it was 2.75 z-score; in test [2], 3.75 z-score; in the test with GST-Co-NF-kB, 5.96 z-score; with GST-Aq-NF-kB it was 4.39 z-score.
With “CCGATTAACATCACAAATTTCCCTGATGTTAATCGGGTCTTGATTCGCTTGACGCTGCTG”, the binding signal in the test with GST-Ap-NF-kB RHD stood at 4.62 z-score; in test [1], 6.4 z-score; in test [2], 6.92 z-score; in the test with GST-Co-NF-kB, 5.22 z-score; with GST-Dm-Relish it was 3.72 z-score; with GST-Aq-NF-kB, 6.5 z-score.
For the sequence “CCGATTAACATCACGTATTCCCCTGATGTTAATCGGGTCTTGATTCGCTTGACGCTGCTG”, the binding signal in the test with GST-Ap-NF-kB RHD turned out to be 7.14 z-score; in test [1], 7.75 z-score; in test [2], 7.86 z-score; with GST-Co-NF-kB it was 6.56 z-score; with GST-Dm-Relish, 4.86 z-score; with GST-Aq-NF-kB it was 5.55 z-score.
Take “CCGATTAACATCAGGGGTGGGGATGATGTTAATCGGGTCTTGATTCGCTTGACGCTGCTG”: the binding signal in the test with GST-Ap-NF-kB RHD was found to be 4.17 z-score; in test [1], 3.38 z-score; in test [2], 3.28 z-score; in the test with GST-Co-NF-kB, 5.49 z-score; in the test with GST-Dm-Relish, 2.85 z-score; with GST-Aq-NF-kB, 3.59 z-score.
Regarding “CCGATTAACATCAGGGGAAGCACTGATGTTAATCGGGTCTTGATTCGCTTGACGCTGCTG”, the binding signal worked out at 5.88 z-score with GST-Ap-NF-kB RHD; 6.43 z-score in test [1]; 6.99 z-score in test [2]; 4.4 z-score with GST-Co-NF-kB; 9.95 z-score with GST-Dm-Relish; 6.83 z-score with GST-Aq-NF-kB.
With “CCGATTAACATCAACGTGGGGCGTGATGTTAATCGGGTCTTGATTCGCTTGACGCTGCTG”, the binding signal turned out to be 1.07 z-score with GST-Ap-NF-kB RHD; 1.14 z-score in test [1]; 1.09 z-score in test [2]; 1.11 z-score with GST-Co-NF-kB; 1.15 z-score with GST-Aq-NF-kB.
